# According to the supplement of paper PMC10646978:
# ± gives the standard deviation.
# Columns and labels:
# Conditions in all cases: modulator concentration 10 µM
# [1] = system: RAW-Dual (murine macrophage reporter line); assay: NF-kB reporter (SEAP) activity fold change vs agonist alone; higher = enhanced NF-kB activity
# In short: (§1)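 Compound reached 10 μM final in each well by pin transfer, onto RAW-Dual murine macrophage reporter cells seeded at 50 000 per well in 384-well plates. After 1 hour at 37 °C, the cells were stimulated overnight with a PRR agonist. SEAP in the supernatant was read with QUANTI-Blue at 620 nm absorbance for NF-κB, and Lucia luciferase was read with QUANTI-Luc luminescence for IRF. Each signal was turned into fold change against the mean agonist-only control on the same plate, and two replicate plates were averaged with propagated errors.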
# [2] = system: RAW-Dual (murine macrophage reporter line); assay: IRF reporter (Lucia luciferase) activity fold change vs agonist alone; higher = enhanced IRF activity
# In short: as §1
# [3] = system: RAW-Dual (murine macrophage reporter line); assay: viability score (confluency relative to resting cells, overnight) (fraction); higher = more viable, active = viable (0.7 or more)
# In short: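 In 384-well plates, RAW-Dual macrophages received compound at a final 10 μM overnight. Two confluency masks were then made with IncuCyte software from IncuCyte images of all imaged wells. The viability score is defined as confluency relative to resting cells. Passing the cutoff required both masks to lie above 70% of resting cells.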
# [4] = agonist: CpG ODN 1826 0.5 ug/mL
smiles,measurement,setting,value
Cl.Cl.O=C(O)COCCN1CCN([C@H](c2ccccc2)c2ccc(Cl)cc2)CC1,NF-kB reporter,[1]; [4],1.07 ± 0.082
same,NF-kB reporter,[1]; agonist: LPS 0.1 ug/mL,1.06 ± 0.052
same,NF-kB reporter,[1]; agonist: MPLA […],1.01 ± 0.047
same,IRF reporter,[2]; agonist: 3'3'-cGAMP 10 ug/mL,0.94 ± 0.057
same,IRF reporter,[2]; agonist: LPS 0.1 ug/mL,0.905 ± 0.035
same,IRF reporter,[2]; agonist: MPLA […],0.97 ± 0.13
same,viability score,[3],1 (active)
O=C(O)CCn1c2c(c3ccccc31)C[C@H](NS(=O)(=O)c1ccc(F)cc1)CC2,NF-kB reporter,[1]; [4],1.13 ± 0.27
same,NF-kB reporter,[1]; agonist: LPS 0.1 ug/mL,0.94 ± 0.061
same,NF-kB reporter,[1]; agonist: MPLA […],0.947 ± 0.06
same,IRF reporter,[2]; agonist: 3'3'-cGAMP 10 ug/mL,0.879 ± 0.072
same,IRF reporter,[2]; agonist: LPS 0.1 ug/mL,1.2 ± 0.29
same,IRF reporter,[2]; agonist: MPLA […],1.1 ± 0.12
same,viability score,[3],1 (active)
Cc1cn([C@@H]2C[C@@H](O)[C@H](CO)O2)c(=O)[nH]c1=O,NF-kB reporter,[1]; [4],1.12 ± 0.086
same,NF-kB reporter,[1]; agonist: LPS 0.1 ug/mL,0.998 ± 0.054
same,NF-kB reporter,[1]; agonist: MPLA […],1.01 ± 0.065
same,IRF reporter,[2]; agonist: 3'3'-cGAMP 10 ug/mL,1.09 ± 0.18
same,IRF reporter,[2]; agonist: LPS 0.1 ug/mL,0.886 ± 0.04
same,IRF reporter,[2]; agonist: MPLA […],0.82 ± 0.15
same,viability score,[3],1.01 (active)
O=C(C=Cc1ccco1)Nc1ccc(C(=O)O)cc1NC(=O)C=Cc1ccco1,NF-kB reporter,[1]; [4],0.691 ± 0.069
same,NF-kB reporter,[1]; agonist: LPS 0.1 ug/mL,1.11 ± 0.061
same,NF-kB reporter,[1]; agonist: MPLA […],0.932 ± 0.056
same,IRF reporter,[2]; agonist: 3'3'-cGAMP 10 ug/mL,0.884 ± 0.028
same,IRF reporter,[2]; agonist: LPS 0.1 ug/mL,1.27 ± 0.19
same,IRF reporter,[2]; agonist: MPLA […],0.976 ± 0.27
same,viability score,[3],1.02 (active)
COC(=O)C1C(=O)CC(C)(O)C(C(=O)OC)C1c1ccc2c(c1)OCO2 (centres undefined),NF-kB reporter,[1]; [4],1.03 ± 0.088
same,NF-kB reporter,[1]; agonist: LPS 0.1 ug/mL,1.08 ± 0.081
same,NF-kB reporter,[1]; agonist: MPLA […],0.958 ± 0.085
same,IRF reporter,[2]; agonist: 3'3'-cGAMP 10 ug/mL,1 ± 0.038
same,IRF reporter,[2]; agonist: LPS 0.1 ug/mL,1.57 ± 0.16
same,IRF reporter,[2]; agonist: MPLA […],1.14 ± 0.11
same,viability score,[3],0.989 (active)
COC(=O)C1=CN(CC2CCCO2)C=C(C(=O)OC)C1c1cccc(OC)c1 (centres undefined),NF-kB reporter,[1]; [4],1.36 ± 0.25
same,NF-kB reporter,[1]; agonist: LPS 0.1 ug/mL,0.859 ± 0.065
same,NF-kB reporter,[1]; agonist: MPLA […],1.29 ± 0.13
same,IRF reporter,[2]; agonist: 3'3'-cGAMP 10 ug/mL,0.943 ± 0.034
same,IRF reporter,[2]; agonist: LPS 0.1 ug/mL,0.947 ± 0.045
same,IRF reporter,[2]; agonist: MPLA […],0.879 ± 0.13
same,viability score,[3],0.994 (active)
O=C(C=Cc1ccccc1)c1ccc(OC2OC(CO)C(O)C(O)C2O)cc1O (centres undefined),NF-kB reporter,[1]; [4],1.18 ± 0.068
same,NF-kB reporter,[1]; agonist: LPS 0.1 ug/mL,1.03 ± 0.082
same,NF-kB reporter,[1]; agonist: MPLA […],0.94 ± 0.07
same,IRF reporter,[2]; agonist: 3'3'-cGAMP 10 ug/mL,1.02 ± 0.039
same,IRF reporter,[2]; agonist: LPS 0.1 ug/mL,1.32 ± 0.087
same,IRF reporter,[2]; agonist: MPLA […],1.2 ± 0.17
same,viability score,[3],0.986 (active)
CCOc1nc2cccc(C(=O)O)c2n1Cc1ccc(-c2ccccc2-c2nn[nH]n2)cc1,NF-kB reporter,[1]; [4],1.09 ± 0.15
same,NF-kB reporter,[1]; agonist: LPS 0.1 ug/mL,1.17 ± 0.38
same,NF-kB reporter,[1]; agonist: MPLA […],0.976 ± 0.054
same,IRF reporter,[2]; agonist: 3'3'-cGAMP 10 ug/mL,0.907 ± 0.069
same,IRF reporter,[2]; agonist: LPS 0.1 ug/mL,1.26 ± 0.31
same,IRF reporter,[2]; agonist: MPLA […],0.98 ± 0.13
same,viability score,[3],1.01 (active)
CCOc1ccc2nc(SC3CC(=O)N(c4cccc(Cl)c4)C3=O)sc2c1 (centres undefined),NF-kB reporter,[1]; [4],0.954 ± 0.091
same,NF-kB reporter,[1]; agonist: LPS 0.1 ug/mL,1.04 ± 0.058
same,NF-kB reporter,[1]; agonist: MPLA […],0.785 ± 0.047
same,IRF reporter,[2]; agonist: 3'3'-cGAMP 10 ug/mL,0.778 ± 0.046
same,IRF reporter,[2]; agonist: LPS 0.1 ug/mL,1.11 ± 0.079
same,IRF reporter,[2]; agonist: MPLA […],1.04 ± 0.16
same,viability score,[3],1.01 (active)
CCOC(=O)c1ccc(N)cc1.Cl,NF-kB reporter,[1]; [4],0.872 ± 0.12
same,NF-kB reporter,[1]; agonist: LPS 0.1 ug/mL,1.03 ± 0.12
same,NF-kB reporter,[1]; agonist: MPLA […],0.997 ± 0.056
same,IRF reporter,[2]; agonist: 3'3'-cGAMP 10 ug/mL,0.819 ± 0.036
same,IRF reporter,[2]; agonist: LPS 0.1 ug/mL,1.25 ± 0.1
same,IRF reporter,[2]; agonist: MPLA […],0.977 ± 0.13
same,viability score,[3],0.996 (active)
O=C(NCCc1cn2ccccc2n1)c1ccccc1Br,NF-kB reporter,[1]; [4],0.964 ± 0.069
same,NF-kB reporter,[1]; agonist: LPS 0.1 ug/mL,0.943 ± 0.12
same,NF-kB reporter,[1]; agonist: MPLA […],1.03 ± 0.056
same,IRF reporter,[2]; agonist: 3'3'-cGAMP 10 ug/mL,1 ± 0.048
same,IRF reporter,[2]; agonist: LPS 0.1 ug/mL,1.2 ± 0.25
same,IRF reporter,[2]; agonist: MPLA […],1.24 ± 0.32
same,viability score,[3],0.975 (active)
CC(Oc1ccccc1)C(=O)NCc1cc(-c2ccncc2)n(C2CCCC2)n1 (centres undefined),NF-kB reporter,[1]; [4],1.35 ± 0.1
same,NF-kB reporter,[1]; agonist: LPS 0.1 ug/mL,1.24 ± 0.11
same,NF-kB reporter,[1]; agonist: MPLA […],1.13 ± 0.12
same,IRF reporter,[2]; agonist: 3'3'-cGAMP 10 ug/mL,1.02 ± 0.067
same,IRF reporter,[2]; agonist: LPS 0.1 ug/mL,1.02 ± 0.064
same,IRF reporter,[2]; agonist: MPLA […],1.12 ± 0.086
same,viability score,[3],1 (active)
